Results filed as inconclusive are left out. The source made the active and inactive calls. Unless noted, the call rests on the fitted dose curve; in most records, active means well fitted curve in the direction sought with a large enough effect; inconclusive means small, poorly fitted or top-dose-only effect, or another doubt; inactive means no such curve, though single readings can be large; an effect the other way counts as inactive or inconclusive.
How the values were obtained:
[1] = molecular target: Alpha-galactosidase A (Homo sapiens) (UniProt P06280); experiment: Counterscreen for Glucocerebrosidase Inhibitors: qHTS Assay for Human alpha-Galactosidase at pH 4.5 (AID 992); further: 0% is about no effect
Sequence of Alpha-galactosidase A (Homo sapiens) (P06280 whole entry, looked up): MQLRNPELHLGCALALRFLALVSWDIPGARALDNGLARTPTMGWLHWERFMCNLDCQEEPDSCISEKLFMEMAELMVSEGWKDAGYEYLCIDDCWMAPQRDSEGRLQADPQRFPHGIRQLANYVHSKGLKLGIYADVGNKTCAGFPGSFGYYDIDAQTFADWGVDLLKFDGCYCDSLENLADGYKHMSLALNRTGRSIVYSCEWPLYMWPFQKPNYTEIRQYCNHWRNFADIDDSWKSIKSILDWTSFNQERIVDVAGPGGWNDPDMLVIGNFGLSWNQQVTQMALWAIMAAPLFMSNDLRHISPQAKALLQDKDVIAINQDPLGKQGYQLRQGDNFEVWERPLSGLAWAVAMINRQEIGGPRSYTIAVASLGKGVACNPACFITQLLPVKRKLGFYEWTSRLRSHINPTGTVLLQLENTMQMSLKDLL
Procedure, shortened: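 Enzyme at 2 nM final was combined with compound (0.7 nM to 77 uM) and 80 uM 4-methylumbelliferyl alpha-D-galactopyranoside in 50 mM citric acid, 0.005% Tween-20, pH 4.5. After 20 min at room temperature, fluorescence was read (Ex 365/Em 440 nm); AC50 came from Hill fits.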

[2] = molecular target: alpha-glucosidase (Oryza sativa, rice) (UniProt Q653V4); experiment: Counterscreen for Glucocerebrosidase Inhibitors: qHTS Assay for Rice alpha-Glucosidase at pH 5.0 (AID 997);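 further: 0% = full activity with enzyme and -100% = basal without enzyme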
Procedure, shortened: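 Rice alpha-glucosidase (4 nM final) with 400 uM 4-methylumbelliferyl-alpha-D-glucopyranoside in citrate buffer pH 5.0, 20 min at room temperature, stopped at pH 10; fluorescence 365/440 nm, compounds 0.7 nM–77 uM, AC50 from Hill fits.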

[3] = Validation of Assay for Modulators of Lamin A Splicing (AID 1459; active means well fitted curve in the direction sought with a large enough effect in the signal ratio; the % refers to the signal ratio;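 further: cells exposed to compound for two days before reading; 0% is about no effect; ratio rise marks activators and ratio drop marks inhibitors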)
Procedure, shortened: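 HeLa S3 lamin A-EGFP/DsRed2 stable clone, 600 cells/well, Opti-MEM 2% FBS; compounds by pin tool; 48 hrs, 37 °C/5% CO2; Acumen 488 nm scan, objects 10-100 um; GFP/RFP intensity ratio.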

[4] = molecular target: DNA repair nuclease/redox regulator APEX1 (Homo sapiens) (UniProt P27695); experiment: qHTS Validation Assay for Inhibitors of the Human Apurinic/apyrimidinic Endonuclease 1 (APE1) (AID 1705;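 further: TAMRA fluorescence gain over two minutes as APE1 cuts a quenched THF abasic duplex; on the % scale 0 is the no-effect control and ±100 the full control effect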)
Sequence of DNA repair nuclease/redox regulator APEX1 (Homo sapiens) (P27695 whole entry, looked up): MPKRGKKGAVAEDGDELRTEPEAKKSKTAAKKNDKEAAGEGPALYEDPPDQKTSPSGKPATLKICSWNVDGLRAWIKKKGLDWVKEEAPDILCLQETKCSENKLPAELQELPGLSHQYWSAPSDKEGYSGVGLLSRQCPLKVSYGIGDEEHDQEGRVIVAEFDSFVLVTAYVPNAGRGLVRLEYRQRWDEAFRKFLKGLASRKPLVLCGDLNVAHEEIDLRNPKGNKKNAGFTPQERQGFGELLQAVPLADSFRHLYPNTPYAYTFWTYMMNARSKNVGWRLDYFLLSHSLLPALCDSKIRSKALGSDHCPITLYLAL
Procedure, shortened: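 qHTS, 1536-well. APE1 + cpd 15 min RT → 50 nM TAMRA/BHQ-2 THF-abasic dsDNA substrate → kinetic fluorescence, 3 reads/60 s; delta(read3−read1) = reaction progress. No-enzyme buffer = negative control.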

[5] = Counterscreen for APE1 Inhibitors: Fluorescent Dye Displacement Validation Assay (AID 1707);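 further: plate controls were ThO with dsDNA and no compound for no effect and ThO without dsDNA for full effect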
Procedure, shortened: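 Thiazole Orange displacement from dsDNA: 250 nM ThO with 50 nM TAMRA-labelled abasic-site (tetrahydrofuran) duplex in 50 mM Tris-HCl pH7.5, 50mM NaCl, 2 mM MgCl2, 0.01% Tween-20. Loss of endpoint fluorescence (ex 480 nm, em 540 nm) flags DNA binders.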

[6] = molecular target: Endonuclease 4 (Escherichia coli (strain K12)) (UniProt P0A6C1); experiment: Counterscreen for APE1 Inhibitors: qHTS Validation Assay for Inhibitors of Endonuclease IV (AID 1708); further: on the % scale 0 is the no-effect control and ±100 the full control effect
Procedure, shortened: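 Enzymatic AP-site incision assay using a double-stranded THF substrate labelled with TAMRA and BHQ-2; released fluorescence signals activity. Enzyme 2 nM, substrate 50 nM, 15 min compound preincubation.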

[7] = qHTS for differential inhibitors of proliferation of Plasmodium falciparum line GB4 (AID 1816);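 further: parasite growth measured after 72 h incubation; 0% = vehicle DMSO and -100% = reference inhibitor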
[8] = qHTS for differential inhibitors of proliferation of Plasmodium falciparum line 3D7 (AID 1876);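 further: parasite growth measured after three days of culture; 0% = vehicle wells and -100% = reference inhibitor wells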
[9] = qHTS for differential inhibitors of proliferation of Plasmodium falciparum line D10 (AID 1877);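 further: parasites grown with compound for 72 h before DNA staining; plate controls were vehicle wells for no effect and reference inhibitor wells for full effect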
[10] = qHTS for differential inhibitors of proliferation of Plasmodium falciparum line Dd2 (AID 1882);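 further: compound exposure of 72 h on infected erythrocytes; plate controls were DMSO vehicle for no effect and 0.29 µM artemisinin for full effect; nearly all actives have a fitted effect of over 65% in size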
Procedure, shortened: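 SYBR Green I DNA fluorescence read-out, ex 485/em 535 nm. Signals were normalized to 0.29 uM artemisinin and DMSO wells, then corrected using vehicle-only plates flanking each stack. Parasite growth ran 72 h in erythrocytes before lysis.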

[11] = qHTS for differential inhibitors of proliferation of Plasmodium falciparum line W2 (AID 1883); conditions: Plasmodium falciparum W2 proliferation inhibition;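 further: potency means the concentration at half of the fitted maximal effect; parasites grown with compound for 72 h before lysis and staining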
[12] = qHTS for differential inhibitors of proliferation of Plasmodium falciparum line HB3 (AID 1886);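 further: parasites grown with compound for 72 h before SYBR Green readout; plate controls were vehicle for no effect and reference inhibitor for full effect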
[13] = molecular target: ATP-dependent DNA helicase Q1 (Homo sapiens) (UniProt P46063); experiment: qHTS Validation Assay for Inhibitors of RecQ-Like Dna Helicase 1 (RECQ1) (AID 2353);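 further: plate controls were DMSO vehicle for no effect and enzyme-free control for full effect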
Sequence of ATP-dependent DNA helicase Q1 (Homo sapiens) (P46063 whole entry, looked up): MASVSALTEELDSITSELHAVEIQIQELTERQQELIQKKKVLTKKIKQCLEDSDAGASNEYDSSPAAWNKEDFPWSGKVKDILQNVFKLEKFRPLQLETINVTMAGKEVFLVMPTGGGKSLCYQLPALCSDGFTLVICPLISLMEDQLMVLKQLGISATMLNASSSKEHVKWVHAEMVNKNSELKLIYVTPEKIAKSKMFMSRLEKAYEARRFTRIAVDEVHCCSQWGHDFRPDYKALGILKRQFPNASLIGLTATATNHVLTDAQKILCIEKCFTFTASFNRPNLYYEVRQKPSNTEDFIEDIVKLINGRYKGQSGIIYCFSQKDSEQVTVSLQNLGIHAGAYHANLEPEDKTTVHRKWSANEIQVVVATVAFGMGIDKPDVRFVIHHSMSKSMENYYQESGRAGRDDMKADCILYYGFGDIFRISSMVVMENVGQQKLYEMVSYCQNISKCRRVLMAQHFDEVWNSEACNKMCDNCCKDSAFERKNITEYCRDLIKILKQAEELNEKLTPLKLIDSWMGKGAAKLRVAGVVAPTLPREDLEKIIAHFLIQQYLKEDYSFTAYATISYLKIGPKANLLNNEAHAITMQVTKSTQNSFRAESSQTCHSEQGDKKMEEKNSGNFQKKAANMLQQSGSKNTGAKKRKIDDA
Procedure, shortened: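 50 nM RECQ1T1 preincubated 15 min with compound in Tris pH 8.0 buffer with MgCl2, DTT, Tween-20 and 2.5 ug/ml poly(dI-dC); started with 200 nM TAMRA/BHQ-2 forked duplex and 2 mM ATP. Unwinding read as fluorescence (525/598 nm), two reads 2 h apart.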

[14] = Cytometric Cell-Based qHTS for Inhibitors of the mTORC1 Signaling Pathway in MEF (Tsc2-/-, p53-/-) Cells (AID 2660);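 further: Tsc2 and p53 null MEFs carrying empty vector with compound for 24 h; percent of cells above a phospho-rpS6 to PI ratio cutoff in each well; plate controls were DMSO for no effect and rapamycin for full effect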
Procedure, shortened: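 Readout: Alexa-488 phospho-rpS6 (Ser235/236) intensity divided by PI intensity, thresholded against 7.5 nM rapamycin wells and reported as % positive cells. PI cell count served as the viability measure. Compound exposure was 24 hrs at 37 degree Celsius.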

[15] = High Content Imaging Cell-Based qHTS for Inhibitors of the mTORC1 Signaling Pathway in MEF (Tsc2-/-, p53-/-) Cells (AID 2666); conditions: at 38.3 µM (top of the series);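 further: percent of cells scored positive for phospho-rpS6 Ser235/236 immunostaining by imaging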
Procedure, shortened: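 Cells were plated, dosed with compound after 24 hrs, and incubated another 24 hrs at 37 degree Celsius. Fixed cells were immunostained for phospho-rpS6 Ser235/236 and counterstained, and the normalized signal was scored as % active cells against rapamycin and DMSO controls.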

[16] = High Content Imaging Cell-Based qHTS for Inhibitors of the mTORC1 Signaling Pathway in MEF Cells (AID 2667);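 further: Tsc2-/- p53-/- MEFs stably re-expressing wild-type Tsc2 exposed 24 h; plate controls were DMSO wells for no effect and rapamycin control wells for full effect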
Procedure, shortened: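 Immunofluorescence for rpS6 phosphorylation in MEFs of Tsc2-/-, p53-/- background rescued with WT Tsc2. Compound exposure lasted 24 hrs. Inhibition was scored against rapamycin-treated control wells.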

[17] = Validation screen for small molecules that induce DNA re-replication in MCF 10A normal breast cells (AID 463097); further: 0% is about no effect; nearly all actives have a fitted effect of over 60% in size
Procedure, shortened: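 Image-based qHTS: normal breast cells are incubated with compound for 48 hr, stained with Hoechst, and scanned for total nuclear fluorescence. Compounds raising the fraction of nuclei with elevated DNA content count as re-replication inducers.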

[18] = molecular target: Ubiquitin carboxyl-terminal hydrolase 2 (Homo sapiens) (UniProt O75604); experiment: qHTS Validation Assay for Inhibitors of Ubiquitin-specific Protease USP2a Using CHOP2 as the Reporter (AID 463106);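 further: plate controls were DMSO for no effect and full inhibition by NEM for full effect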
Sequence of Ubiquitin carboxyl-terminal hydrolase 2 (Homo sapiens) (O75604 whole entry, looked up): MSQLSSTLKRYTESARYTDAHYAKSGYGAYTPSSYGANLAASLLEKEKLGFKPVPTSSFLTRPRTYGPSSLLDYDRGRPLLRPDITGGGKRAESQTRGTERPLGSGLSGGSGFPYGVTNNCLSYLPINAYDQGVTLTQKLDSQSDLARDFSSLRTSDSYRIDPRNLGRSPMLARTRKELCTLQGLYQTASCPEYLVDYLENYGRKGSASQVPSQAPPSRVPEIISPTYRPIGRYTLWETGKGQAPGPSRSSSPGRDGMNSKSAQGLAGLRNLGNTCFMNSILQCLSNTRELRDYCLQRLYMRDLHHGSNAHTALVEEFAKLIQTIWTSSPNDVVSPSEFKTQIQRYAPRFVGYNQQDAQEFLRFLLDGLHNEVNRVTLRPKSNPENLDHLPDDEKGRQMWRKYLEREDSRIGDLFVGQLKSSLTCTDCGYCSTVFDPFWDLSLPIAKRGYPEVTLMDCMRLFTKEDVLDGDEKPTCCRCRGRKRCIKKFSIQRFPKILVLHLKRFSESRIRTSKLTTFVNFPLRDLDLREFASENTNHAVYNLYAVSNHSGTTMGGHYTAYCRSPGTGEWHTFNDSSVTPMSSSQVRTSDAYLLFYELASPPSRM
Procedure, shortened: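 10nM USP2 core + cpd, 30min RT; add 25nM Ub-CHOP2/25nM substrate; 60min RT; FI 485/531nm. Buffer Tris pH 8.0, CaCl2, BME, CHAPS. Norm. to NEM = 100% inhibition; time-zero read flags fluorescent artifacts.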

[19] = qHTS Assay for Lipid Storage Modulators (AID 1519; calls by dose curve; further: on the % scale 0 is the no-effect control and ±100 the full control effect); conditions: Drosophila S3 cells, BODIPY lipid droplet/cell ratio, laser cytometry; at 25.7 µM (top of the series); cells loaded with oleic acid
Procedure, shortened: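 Cells seeded at 5,000 per well were treated with compounds over a concentration series and loaded with oleic acid (400 uM, as added). Lipid droplet fluorescence (488 nm excitation, 500-530 nm channel) was read by laser-scanning cytometry and normalized to 20 uM Triacsin C.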

[20] = molecular target: RecQ-like DNA helicase BLM (Homo sapiens) (UniProt P54132); experiment: qHTS Validation Assay for Inhibitors of Bloom's syndrome helicase (BLM) (AID 2364);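 further: plate controls were DMSO vehicle for no effect and enzyme-free control for full effect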
Sequence of RecQ-like DNA helicase BLM (Homo sapiens) (P54132 whole entry, looked up): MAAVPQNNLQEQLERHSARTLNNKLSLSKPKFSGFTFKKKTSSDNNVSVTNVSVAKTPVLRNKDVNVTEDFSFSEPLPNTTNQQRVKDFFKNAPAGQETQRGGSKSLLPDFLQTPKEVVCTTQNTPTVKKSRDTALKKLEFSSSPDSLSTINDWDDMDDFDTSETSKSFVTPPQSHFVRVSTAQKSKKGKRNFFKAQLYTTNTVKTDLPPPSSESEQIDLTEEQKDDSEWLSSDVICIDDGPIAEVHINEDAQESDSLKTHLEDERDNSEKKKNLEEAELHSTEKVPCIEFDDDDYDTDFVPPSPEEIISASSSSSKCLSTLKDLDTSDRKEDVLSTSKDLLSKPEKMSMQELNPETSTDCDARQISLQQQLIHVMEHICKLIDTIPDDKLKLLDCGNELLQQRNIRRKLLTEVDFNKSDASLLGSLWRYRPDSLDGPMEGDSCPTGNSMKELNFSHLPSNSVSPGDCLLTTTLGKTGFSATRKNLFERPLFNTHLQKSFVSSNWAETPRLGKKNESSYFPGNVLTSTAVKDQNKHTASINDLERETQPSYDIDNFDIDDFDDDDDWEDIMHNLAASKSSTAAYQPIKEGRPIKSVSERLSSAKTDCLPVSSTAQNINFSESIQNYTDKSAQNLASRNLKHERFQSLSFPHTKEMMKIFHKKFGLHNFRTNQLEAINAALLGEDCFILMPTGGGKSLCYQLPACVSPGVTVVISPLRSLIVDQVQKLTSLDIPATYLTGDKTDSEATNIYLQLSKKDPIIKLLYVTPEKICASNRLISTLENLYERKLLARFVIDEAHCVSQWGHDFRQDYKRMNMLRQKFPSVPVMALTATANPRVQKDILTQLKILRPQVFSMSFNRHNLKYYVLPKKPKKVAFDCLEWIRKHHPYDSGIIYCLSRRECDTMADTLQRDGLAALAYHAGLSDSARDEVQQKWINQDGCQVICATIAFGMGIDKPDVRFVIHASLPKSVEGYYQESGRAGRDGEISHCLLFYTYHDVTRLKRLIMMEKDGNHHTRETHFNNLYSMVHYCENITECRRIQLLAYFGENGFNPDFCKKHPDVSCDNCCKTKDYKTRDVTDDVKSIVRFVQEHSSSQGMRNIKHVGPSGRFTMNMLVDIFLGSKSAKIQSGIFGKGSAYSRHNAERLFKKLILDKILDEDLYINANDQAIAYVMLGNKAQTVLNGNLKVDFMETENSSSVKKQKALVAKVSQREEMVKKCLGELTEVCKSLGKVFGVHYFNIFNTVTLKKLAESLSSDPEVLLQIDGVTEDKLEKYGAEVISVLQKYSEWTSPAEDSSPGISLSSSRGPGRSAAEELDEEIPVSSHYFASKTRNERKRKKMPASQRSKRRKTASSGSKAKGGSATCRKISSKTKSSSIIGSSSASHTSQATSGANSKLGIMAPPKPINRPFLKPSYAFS
Procedure, shortened: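 Forked 20-bp duplex substrate (200 nM, TAMRA/BHQ-2) plus 2 mM ATP added after 15 min compound preincubation with 50 nM enzyme, pH 8.0, poly(dI-dC) 2.5 ug/ml. Strand separation followed by fluorescence (525/598 nm) over 2 h, normalized to enzyme-free and DMSO controls.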

O=c1c2ccccc2nc2n1CCc1c-2[nH]c2ccccc12
inactive: outcome [1] | outcome [2] | outcome [3] | outcome [4] | outcome [5] | outcome [6] | outcome [7] | outcome [8] | outcome [9] | outcome [10] | outcome [12] | outcome [13] | outcome [14] | outcome [15] | outcome [16] | outcome [17] | outcome [18]
active: Potency [11] 12.6 µM

C[C@H]1C[C@@H]2[C@@H]([C@@H](O)C[C@@]3(C)[C@H]2CC[C@]3(O)C(=O)CO)[C@@]2(C)C=CC(=O)C=C12
inactive: activity change, negative = inhibition [19] -1.2%

Nc1ccc(S(=O)(=O)Nc2ncccn2)cc1
inactive: activity change, negative = inhibition [19] 0.373%

CC[C@H](CO)Nc1nc(NCc2ccccc2)c2ncn(C(C)C)c2n1
inactive: outcome [4] | outcome [5] | outcome [6] | outcome [13] | outcome [20]

Source: PubChem BioAssay (NCATS)
